FBW7 act = human FBW7 E3 ligase activation, primary screen; 650,000 compounds, 0.13% hits; Q969H0; AlphaScreen FBW7–phospho-cyclin E peptide binding, activator screen; AID 1259310; normalized activity (activation), % at 26.1 µM; in the data active = normalized activity above about 1.9%;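 note: purified mutant Fbw7 with reduced substrate affinity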
Target sequence (Q969H0 whole entry, looked up): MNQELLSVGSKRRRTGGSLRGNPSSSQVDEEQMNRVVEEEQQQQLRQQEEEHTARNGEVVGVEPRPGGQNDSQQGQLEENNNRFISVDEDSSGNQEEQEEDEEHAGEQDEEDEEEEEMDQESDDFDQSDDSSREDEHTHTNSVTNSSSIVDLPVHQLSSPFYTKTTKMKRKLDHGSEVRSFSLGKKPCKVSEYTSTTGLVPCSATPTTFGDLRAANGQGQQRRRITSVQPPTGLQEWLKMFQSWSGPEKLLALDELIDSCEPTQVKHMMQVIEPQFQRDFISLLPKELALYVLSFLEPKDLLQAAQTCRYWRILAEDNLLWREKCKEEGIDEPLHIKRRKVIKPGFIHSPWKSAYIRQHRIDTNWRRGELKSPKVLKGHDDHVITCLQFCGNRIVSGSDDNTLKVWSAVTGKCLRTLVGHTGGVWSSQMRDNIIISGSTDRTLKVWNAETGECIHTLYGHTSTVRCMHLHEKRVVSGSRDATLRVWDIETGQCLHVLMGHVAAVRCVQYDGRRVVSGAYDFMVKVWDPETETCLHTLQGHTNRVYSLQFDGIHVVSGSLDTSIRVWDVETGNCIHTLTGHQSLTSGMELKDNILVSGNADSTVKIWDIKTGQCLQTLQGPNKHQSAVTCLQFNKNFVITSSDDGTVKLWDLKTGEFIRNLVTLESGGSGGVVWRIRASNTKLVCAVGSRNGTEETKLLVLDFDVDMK
TEAD-YAP inh = TEAD-YAP interaction inhibition. HEK-TIYL cells, TEAD-Gal4/YAP UAS-luciferase luminescence. inhibition, % at 9.12 µM. 640,000 compounds, 1.4% hits; in the data active = inhibition above about 32%;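 note: 0% = median of test compound wells and 100% = reference inhibitor wells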
MITF inh = inhibitors of human MITF | O75030 | AlphaScreen MITF homodimerization, bead proximity signal | inhibition, % at 2.6 µM | 650,000 compounds, 0.91% hits; in the data active = inhibition above about 50%;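 note: 0% = vehicle wells with protein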
GPR151 ag = activates the human receptor GPR151; PathHunter beta-arrestin GPR151 cells, luminescence; 650,000 compounds, 1% hits; Q8TDV0; activation, % at 11.2 µM; in the data active = activation above about 4.9%;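 note: 0% = median of compound wells and 100% = cells with positive control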
* hit, by the source's call. Most compounds without a hit are left out; they make up all but 3.5% or so of the library.

For CCOC(=O)C1CCN(c2c(NCc3ccc(OC)cc3)c(=O)c2=O)CC1 the results were FBW7 act 0.1, TEAD-YAP inh 57.8*, MITF inh -9.9 and GPR151 ag -0.1.
O=C(O)c1cccc(NC(=S)NC2CCS(=O)(=O)C2)c1 (stereo not drawn) was read as FBW7 act 0.1, TEAD-YAP inh 3.6, MITF inh -0.5 and GPR151 ag -0.5.
O=C(Nc1ccc2c(c1)OCO2)c1cccc(Nc2ccc3ncccc3c2)c1 was read as FBW7 act -0.1, TEAD-YAP inh -33.8, MITF inh 10.3 and GPR151 ag -0.6.
Screening Cc1ccc(C(Nc2cccc(C)n2)c2ccc3cccnc3c2O)cc1 (stereo not drawn) returned FBW7 act -1.0, TEAD-YAP inh 76.4*, MITF inh 6.3 and GPR151 ag -0.4.
O=C(O)CCC/C=C\C[C@@H]1[C@@H](/C=C/[C@@H](O)COc2cccc(C(F)(F)F)c2)[C@H](O)C[C@@H]1O was read as MITF inh -4.7 and GPR151 ag 3.9.
For COc1cc(Nc2nc(NC3CCC(O)CC3)nc3c2ncn3-c2ccsc2)cc(OC)c1OC (stereo not drawn) the results were FBW7 act -0.1, TEAD-YAP inh 68.3*, MITF inh 15.3 and GPR151 ag 0.2.
For CSc1ccc(-c2ccc3c(c2)CC(CNC(=O)CCn2ccc(C)n2)O3)cc1 (stereo not drawn) the results were FBW7 act 0.6, TEAD-YAP inh -32.5, MITF inh -6.8 and GPR151 ag 0.7.
CCOC(=O)C1=C(Cc2ccc(OC)cc2)C(=O)c2ccccc2C1=O was read as FBW7 act 0.2, TEAD-YAP inh 46.2*, MITF inh 11.8 and GPR151 ag -0.9.
For CN(C1=C(N2CCOCC2)C(=O)c2ccccc2C1=O)c1ccccc1 the results were FBW7 act -0.7, TEAD-YAP inh 14.4, MITF inh 51.0* and GPR151 ag 0.7.
For Cc1ccc(N2CC(C(=O)Nc3nccs3)CC2=O)cc1C (stereo not drawn) the results were FBW7 act 0.4, TEAD-YAP inh 43.7*, MITF inh 3.8 and GPR151 ag -1.1.
For O=C(NC(c1ccccn1)c1cccs1)C1CCN(C(=O)CCc2ccccc2)CC1 (stereo not drawn) the results were FBW7 act -0.2, TEAD-YAP inh 4.3, MITF inh 1.8 and GPR151 ag 0.3.
c1cn(-c2ccc(Nc3nc(Nc4ccc(N5CCOCC5)cc4)c4[nH]cnc4n3)cc2)cn1 was read as FBW7 act -0.1, TEAD-YAP inh 51.4*, MITF inh 5.4 and GPR151 ag 1.1.
For Cc1cccc(C)c1NC(=O)C(c1ccc(Cl)cc1)N(Cc1ccco1)C(=O)c1ccc(-n2cnnn2)cc1 (stereo not drawn) the results were FBW7 act -0.1, TEAD-YAP inh 40.9*, MITF inh -0.9 and GPR151 ag 0.7.
For CCc1nc(NCCCCCO)c2nnn(Cc3ccccc3)c2n1 the results were FBW7 act -0.1, TEAD-YAP inh 0.1, MITF inh 7.5 and GPR151 ag 0.4.
CN(C)c1ccc(/C=N/Nc2ncnc3nc[nH]c23)cc1 was read as FBW7 act -0.1, TEAD-YAP inh 60.4*, MITF inh -3.5 and GPR151 ag -1.3.
CCOC(=O)C1=C(CN2CCC(C(N)=O)CC2)NC(=O)NC1c1cccs1 (stereo not drawn) was read as FBW7 act 2.6*, TEAD-YAP inh -1.3, MITF inh -8.9 and GPR151 ag -1.2.
COc1ccc(C(F)(F)F)cc1NC(=O)CC1(CC(=O)O)CCCCC1 was read as FBW7 act -0.1, TEAD-YAP inh 7.8, MITF inh 0.2 and GPR151 ag -0.7.
For N#Cc1cnc2ccccc2c1N1CCC(C(=O)Nc2ccc(F)c(Cl)c2)CC1 the results were FBW7 act 0.0, TEAD-YAP inh -1.5, MITF inh -10.9 and GPR151 ag 0.0.
`O=C(NCc1cccs1)C1CC12CCN(C(=O)Cc1ccc(-c3ccccc3)cc1)CC2` (stereo not drawn) gave FBW7 act 0.0, TEAD-YAP inh 7.7, MITF inh 11.7 and GPR151 ag 0.9.
For CCOc1ccc(N2CC(C(=O)OCC(=O)Nc3ccc(OC)cc3)CC2=O)cc1 (stereo not drawn) the results were FBW7 act 0.3, TEAD-YAP inh -4.5, MITF inh -6.1 and GPR151 ag 0.3.
For COc1ccc(CN2CCC(N3CCCCC3)CC2)cc1OC the results were FBW7 act -0.1, TEAD-YAP inh 7.2, MITF inh 38.2 and GPR151 ag -0.5.
COc1ccc(-c2cc(Nc3cccc(C(C)=O)c3)ncn2)cc1 was read as FBW7 act 0.0, TEAD-YAP inh -65.7, MITF inh 3.4 and GPR151 ag -0.6.
O=C(/C=C/c1ccc(F)cc1)NC1=NCCS1 was read as FBW7 act -0.2, TEAD-YAP inh -55.5, MITF inh -4.7 and GPR151 ag 0.0.
Screening CCNC(=O)C1CCN(c2ncccn2)CC1 returned FBW7 act 0.2, TEAD-YAP inh 3.3, MITF inh 13.4 and GPR151 ag 0.6.
`COc1ccc(C2Oc3c(OC)cccc3C3CC(c4ccc(C)o4)=NN32)cc1` (stereo not drawn) gave FBW7 act -0.1, TEAD-YAP inh 39.8*, MITF inh 10.8 and GPR151 ag 0.8.
`CC1(C)Oc2ccc3ccc(=O)oc3c2C/C1=N\Nc1ccccc1` gave FBW7 act 0.6, TEAD-YAP inh 49.4*, MITF inh 2.0 and GPR151 ag -0.9.
`O=C(O)c1ccc(/C=N/Nc2nc3ccccc3s2)cc1` gave FBW7 act -0.1, TEAD-YAP inh -64.2, MITF inh 4.4 and GPR151 ag -8.1.
For COc1cc(C=O)ccc1OCCN1CCOCC1 the results were FBW7 act 0.1, TEAD-YAP inh 40.1*, MITF inh 1.0 and GPR151 ag 0.2.
For COc1cc(Nc2ccnc(-c3ccc(C(N)=O)cc3)n2)cc(OC)c1OC the results were FBW7 act 0.0, TEAD-YAP inh 50.9*, MITF inh 13.8 and GPR151 ag -2.0.
Screening O=C(NCc1ccc2c(c1)OCO2)C(=O)NCC1OCCN1C(=O)c1ccc(Cl)cc1 (stereo not drawn) returned FBW7 act 0.0, TEAD-YAP inh 4.2, MITF inh 2.6 and GPR151 ag -2.0.
Screening CN(CCO)C1CCc2c(sc3ncn(CC4CCCCC4)c(=O)c23)C1 (stereo not drawn) returned FBW7 act -0.1, TEAD-YAP inh 49.2*, MITF inh -6.7 and GPR151 ag 0.4.
Cc1cccc(Nc2nc3nonc3nc2N/N=C\c2cccs2)c1C was read as FBW7 act -1.6, TEAD-YAP inh 78.7*, MITF inh 6.2 and GPR151 ag 2.7.
`O=C(Nc1ccc(-c2ccc(NC(=O)c3ccc(F)cc3)c(C(=O)O)c2)cc1C(=O)O)c1ccc(F)cc1` gave FBW7 act -0.1, TEAD-YAP inh 4.4, MITF inh 8.7 and GPR151 ag 0.3.
For CCOC(=O)Cc1ccc(NC(=O)N2CCCC(CN3CCc4ccccc4C3)C2)cc1 (stereo not drawn) the results were FBW7 act -0.2, TEAD-YAP inh 5.7, MITF inh 4.9 and GPR151 ag -0.3.

Screening data deposited in PubChem by The Scripps Research Institute Molecular Screening Center.
